Test systems include DU-145 prostate; K-562 leukemia; MALME-3M melanoma; MDA-MB-231 breast; RXF 393 renal; SF-268 CNS; SF-295 CNS; SF-539 CNS; UACC-257 melanoma; M14 melanoma; HCT-15 colon; HT29 colon; SNB-75 CNS; SNB-19 CNS; U251 CNS; PC-3 prostate; SK-MEL-5 melanoma; UACC-62 melanoma; LOX IMVI melanoma; SK-MEL-28 melanoma.
Holding throughout (assay): NCI-60 one-dose screen, 48 h (100 = growth as untreated, 0 = no growth, -100 = all killed)
Holding throughout (conditions): 10 µM unless noted

About 83,000 compounds went through this panel and 20% of them were active in at least one assay; those are over-represented in the sample as a whole.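 Assay: single dose, 48 h. Readout: percent growth (0 = no net growth; negative = cell death). Active: <10.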 Values without a mark were called inactive. Active and inactive are the calls of the source.

Take `Cc1[nH]c(C(=O)Nc2ccccc2OC2CCNCC2)c(Cl)c1Cl`: the growth in the test with DU-145 prostate is 16.4%; in the test with K-562 leukemia it was -2.5% (active); in the test with MALME-3M melanoma, -49.5% (active); in the test on MDA-MB-231 breast, -43.4% (active); in the test on RXF 393 renal, -85.4% (active); in the test with SF-268 CNS it was 39.4%. Besides, the growth is -20.2% (active) with SF-295 CNS; -94.1% (active) in the test with SF-539 CNS; 13.7% with UACC-257 melanoma; -51.6% (active) in the test on M14 melanoma; 20.2% in the test on HCT-15 colon; -7.94% (active) in the test with HT29 colon. Moreover, the growth in the test on SNB-75 CNS is -28.9% (active); in the test on SNB-19 CNS, 33.4%; in the test with U251 CNS it was -4.3% (active); in the test on PC-3 prostate, 43.1%; in the test on SK-MEL-5 melanoma, -40.6% (active); in the test with UACC-62 melanoma, -79.9% (active). Besides, the growth is -88.3% (active) with LOX IMVI melanoma and 18.9% in the test on SK-MEL-28 melanoma.

Turning to `Oc1ccc(Cl)cc1/C=N\NC(=S)N/N=C/c1cc(Cl)ccc1O`, the growth is 58.3% in the test with DU-145 prostate; 22.1% in the test on K-562 leukemia; 23.4% with MALME-3M melanoma; 37.2% in the test with MDA-MB-231 breast; 42.6% in the test with RXF 393 renal; 40.6% with SF-268 CNS. The growth with SF-295 CNS was 11%; in the test on SF-539 CNS, 20%; in the test with UACC-257 melanoma, 21.8%; with M14 melanoma, 27.1%; with HCT-15 colon it was 23%; with HT29 colon, 33.9%. Also, the growth in the test with SNB-75 CNS is 77.7%; in the test on SNB-19 CNS, 39.8%; in the test on U251 CNS it was 25.9%; with PC-3 prostate, 25.8%; with SK-MEL-5 melanoma, -32.6% (active); in the test with UACC-62 melanoma it was 3.04% (active). The growth is 15.7% in the test on LOX IMVI melanoma and 58.4% in the test with SK-MEL-28 melanoma.

Take `Fc1cnccc1C1CC(c2ccc(N3CCNCC3)cc2)=NN1` (stereo not given): the growth was 107% with DU-145 prostate; 77.9% in the test with K-562 leukemia; 93.4% in the test with MALME-3M melanoma; 84.6% in the test with MDA-MB-231 breast; 105% in the test with RXF 393 renal; 107% with SF-268 CNS. In addition, the growth in the test on SF-295 CNS is 98%; with SF-539 CNS, 104%; in the test with UACC-257 melanoma it was 83.1%; with M14 melanoma, 95.9%; in the test with HCT-15 colon, 97.6%; with HT29 colon it was 60.2%. For the same molecule, the growth with SNB-75 CNS was 101%; in the test with SNB-19 CNS it was 97.5%; in the test on U251 CNS, 95.1%; in the test on PC-3 prostate, 70.3%; with SK-MEL-5 melanoma, 85.8%; with UACC-62 melanoma, 81.9%. Also, the growth in the test with LOX IMVI melanoma is 94.3%; with SK-MEL-28 melanoma, 116%.

Take `O=S(=O)(Nc1cc(Cl)ccc1Cl)c1ccc(-c2cnc(C3CC3)o2)cc1`: the growth with DU-145 prostate was 70.8%; in the test on K-562 leukemia, 12%; in the test on MALME-3M melanoma, 55.7%; in the test with MDA-MB-231 breast, 65.2%; in the test on RXF 393 renal it was 44.8%; in the test on SF-268 CNS it was 49.7%. Also, the growth is 24.8% in the test on SF-295 CNS; 25.1% in the test with SF-539 CNS; 50.6% in the test on UACC-257 melanoma; 29.1% in the test on M14 melanoma; 26.2% in the test with HCT-15 colon; 5.45% (active) in the test on HT29 colon. The growth in the test on SNB-75 CNS is -8.98% (active); with SNB-19 CNS, 31.7%; in the test on U251 CNS, 30.2%; with PC-3 prostate, 38.3%; with SK-MEL-5 melanoma, 31.1%; with UACC-62 melanoma it was 33.2%. In addition, the growth in the test on LOX IMVI melanoma is 35.8%; with SK-MEL-28 melanoma, 63.2%.

For `O=C(NCc1ccc(Cl)cc1Cl)C1CCC(=O)N1c1cccs1` (stereo not given), the growth in the test on DU-145 prostate was 108%; in the test with K-562 leukemia, 108%; in the test on MALME-3M melanoma, 96.3%; with MDA-MB-231 breast, 96.5%; in the test with RXF 393 renal, 109%; in the test on SF-268 CNS, 100%. In addition, the growth with SF-295 CNS was 90.8%; in the test on SF-539 CNS, 93.6%; in the test on UACC-257 melanoma, 90.8%; with M14 melanoma it was 104%; in the test on HCT-15 colon, 96.5%; in the test with HT29 colon, 89.9%. Besides, the growth in the test with SNB-75 CNS is 77.6%; in the test on SNB-19 CNS, 99.9%; in the test with U251 CNS it was 89.4%; in the test with PC-3 prostate, 87.4%; with SK-MEL-5 melanoma, 102%; with UACC-62 melanoma it was 80.7%. Besides, the values for the growth in the test with LOX IMVI melanoma and with SK-MEL-28 melanoma were 89.1% and 93.4%, respectively.

As to `O=C1c2ccc3c4c5ccc(c24)C(=O)N1CCCOCCCCOCCCNCc1ccc(cc1)CNCCCOCCCCOCCCN(C3=O)C5=O`, the growth with DU-145 prostate is 8.84% (active); with K-562 leukemia, -19.3% (active); in the test on MALME-3M melanoma, -90.7% (active); in the test with MDA-MB-231 breast, -11.7% (active); in the test with RXF 393 renal, 30.3%; in the test with SF-268 CNS it was 2.25% (active). For the same molecule, the growth in the test on SF-295 CNS is 91.5%; in the test with SF-539 CNS it was -85.7% (active); with UACC-257 melanoma it was -78.9% (active); in the test on M14 melanoma, -85.3% (active); with HCT-15 colon it was -41% (active); in the test on HT29 colon, -18.7% (active). For the same molecule, the growth was 98.1% with SNB-75 CNS; -2.17% (active) in the test on SNB-19 CNS; -78.3% (active) in the test with U251 CNS; 6.2% (active) with PC-3 prostate; -99.9% (active) in the test on SK-MEL-5 melanoma; -90.3% (active) in the test on UACC-62 melanoma. Moreover, the growth with LOX IMVI melanoma was -87.8% (active); with SK-MEL-28 melanoma it was -24.1% (active).

For the molecule `O=C(Nc1cccc(-c2ccc(N3CCOCC3)nn2)c1)Nc1cccc(C(F)(F)F)c1`, the growth in the test on DU-145 prostate is 80.5%; with K-562 leukemia, 46.1%; in the test on MALME-3M melanoma it was 89.5%; with MDA-MB-231 breast it was 80.1%; in the test with RXF 393 renal, 81.5%; with SF-268 CNS, 91.2%. For the same molecule, the growth is 52% in the test on SF-295 CNS; 89.1% in the test on SF-539 CNS; 69.7% in the test on UACC-257 melanoma; 63.1% in the test with M14 melanoma; 68.3% with HCT-15 colon; 91.2% with HT29 colon. The growth in the test on SNB-75 CNS was 111%; in the test with SNB-19 CNS, 86.6%; in the test on U251 CNS, 71.2%; in the test with PC-3 prostate, 31.4%; with SK-MEL-5 melanoma, 41.9%; with UACC-62 melanoma, 43.2%. Further, the growth was 70.2% in the test on LOX IMVI melanoma and 88.7% with SK-MEL-28 melanoma.
